Source: PubChem BioAssay (National Center for Advancing Translational Sciences (NCATS))
The list is not random: actives were taken first. Their share in the collection is about 11%.
3T3 cytotox: kills NIH 3T3 cells. NIH 3T3 viability, CellTiter-Glo ATP luminescence, 48-72 h. Potency, µM (top dose mostly 96.7 µM), for inactives: at the highest dose activity change, negative = cytotoxicity, most hits filed as inhibitors. hit rate 4.3% among 94,000. AID 1345082; note: % is set by controls: 0 for no effect and ±100 for the full control effect; nearly all actives have a fitted effect of over 55% in size
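NIH 3T3 cells at 400 cells/well received 23 nL of compound by pintool and were incubated 48 or 72 h at 37 °C. Viability was read as ATP-coupled CellTiter-Glo luminescence.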
FLuc inh-1: inhibitors of firefly (Photinus pyralis) luciferase. P08659. purified P. pyralis luciferase, luminescence, biochemical. Potency, µM (series often up to 115 µM), hits mostly inhibitors. hit rate 2.5% among 76,000. AID 1347043; note: % is set by controls: 0 for no effect and ±100 for the full control effect; nearly all actives have a fitted effect of over 65% in size
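Purified P. pyralis luciferase (10nM final) in 50mM Tris acetate pH 7.5, 10mM Mg acetate, 0.01% Tween-20, 0.05% BSA with 10uM D-luciferin and 10uM ATP. Compounds titrated qHTS. Luminescence imaged on CCD.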
HEK293 tox: kills HEK 293 cells | HEK 293 viability, ATP luminescence (CellTiter-Glo), 48-72 h | Potency, µM (top dose mostly 115 µM), without a hit: top-dose activity change, negative = cytotoxicity, actives largely listed as inhibitors | hit rate 6.6% among 94,000; note: % is set by controls: 0 for no effect and ±100 for the full control effect; nearly all actives have a fitted effect of over 60% in size
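250 HEK 293 cells/well; compound by pintool; incubated 48 or 72 hr at 37 degree Celsius; CellTiter-Glo added, 10 min RT, luminescence imaged.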
hNpr1 antagonist: antagonists of human natriuretic peptide receptor Npr1; HEK293 hNpr1 GloSensor cGMP, ANP-stimulated luminescence; Potency, µM (doses to about 46.3 µM), inactives show at the highest dose activity change, negative = inhibition, actives largely listed as inhibitors; hit rate 1.6% among 76,000; AID 1347048; calls by dose curve; note: % is set by controls: 0 for no effect and ±100 for the full control effect; nearly all actives have a fitted effect of over 60% in size
Target sequence (P16066 whole entry, looked up): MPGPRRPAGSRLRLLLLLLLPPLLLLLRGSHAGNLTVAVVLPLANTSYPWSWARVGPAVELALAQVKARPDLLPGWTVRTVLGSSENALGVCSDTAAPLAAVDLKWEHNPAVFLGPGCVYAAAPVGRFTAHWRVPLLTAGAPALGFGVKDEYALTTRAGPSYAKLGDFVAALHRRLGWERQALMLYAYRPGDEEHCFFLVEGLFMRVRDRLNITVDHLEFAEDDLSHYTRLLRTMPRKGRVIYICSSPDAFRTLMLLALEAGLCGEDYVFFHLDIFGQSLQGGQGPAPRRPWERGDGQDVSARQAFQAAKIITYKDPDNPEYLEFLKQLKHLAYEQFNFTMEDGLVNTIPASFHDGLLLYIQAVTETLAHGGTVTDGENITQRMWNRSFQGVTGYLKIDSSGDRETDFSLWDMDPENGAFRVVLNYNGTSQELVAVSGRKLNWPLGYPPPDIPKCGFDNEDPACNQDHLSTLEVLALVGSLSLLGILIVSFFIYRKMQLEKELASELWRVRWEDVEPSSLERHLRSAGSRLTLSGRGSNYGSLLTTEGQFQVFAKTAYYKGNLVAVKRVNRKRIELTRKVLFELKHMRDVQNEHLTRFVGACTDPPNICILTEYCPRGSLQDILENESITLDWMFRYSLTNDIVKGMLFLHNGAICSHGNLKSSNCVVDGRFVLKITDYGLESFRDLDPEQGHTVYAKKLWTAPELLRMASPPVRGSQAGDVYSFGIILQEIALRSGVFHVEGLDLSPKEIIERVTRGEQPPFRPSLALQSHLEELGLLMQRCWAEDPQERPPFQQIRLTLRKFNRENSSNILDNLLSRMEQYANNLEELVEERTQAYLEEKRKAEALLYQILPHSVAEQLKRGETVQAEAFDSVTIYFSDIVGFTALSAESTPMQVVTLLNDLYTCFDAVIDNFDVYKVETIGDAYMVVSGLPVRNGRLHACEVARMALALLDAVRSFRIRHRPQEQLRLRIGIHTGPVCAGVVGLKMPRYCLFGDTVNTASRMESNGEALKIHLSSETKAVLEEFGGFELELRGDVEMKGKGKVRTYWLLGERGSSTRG
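HEK293 cells stably expressing human Npr1 and cGMP GloSensor pGS-40F, loaded 2 h with 2% GloSensor reagent, given compound 30 min at room temperature. Luminescence read before and 20 min after 0.1 nM hNppA.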
FLuc SDR no ATP: stabilizes firefly luciferase without ATP. Purified FLuc-C-HiBiT, Nano-Glo HiBiT luminescence, no ATP. shares compounds with FLuc inh-1. hit rate 7.8% among 1,300. AID 1963318. Potency, µM (titrated, usually from 32.7 µM), for inactives: at the highest dose activation (signal gain), actives largely listed as activators; note: nearly all actives have a fitted effect of over 55% in size
FLuc SDR ATP: stabilizes firefly luciferase with ATP present. shares compounds with FLuc inh-1. purified FLuc-C-HiBiT + ATP, HiBiT complementation luminescence. Potency, µM (series often up to 32.7 µM), for the others: at the top dose activation (gain of signal), hits mostly activators. hit rate 8.7% among 1,300;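 note: signal reports ligand binding via conformational change of the enzyme rather than luciferase catalysis; % of control where 0% means no effect; nearly all actives have a fitted effect of over 55% in size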
FLuc inh-2: inhibitors of firefly luciferase enzymatic activity; hit rate 42% among 1,300; AID 1963320; purified FLuc-C-HiBiT enzyme, luciferin luminescence; Potency, µM (series often up to 32.7 µM), inactives show top-dose activity change, negative = inhibition, hits mostly inhibitors; shares compounds with FLuc inh-1; note: % is set by controls: 0 for no effect and ±100 for the full control effect; nearly all actives have a fitted effect of over 70% in size
Numbers without * were called inactive; i = inactive; ? = inconclusive; / = no result shown; [ ] = dose if it differs, or a comment. Unless noted, calls come from the whole dose curve; as a rule, active = well fitted curve in the direction sought with a large enough effect; inconclusive = small, poorly fitted or top-dose-only effect, or another doubt; inactive = no such curve, though single readings can be large; an effect the other way counts as inactive or inconclusive. Potency is the fitted concentration of half-maximal effect.

SMILES	3T3 cytotox	FLuc inh-1	HEK293 tox	hNpr1 antagonist	FLuc SDR no ATP	FLuc SDR ATP	FLuc inh-2
Cc1ccc(NC(=O)c2ccc(CN3C(=O)NC4(CCOCC4)C3=O)cc2)cc1C	-15%	10µM*	?	?	?	14%	?
COc1ccc(CN2C[C@@H](C(N)=O)[C@H](c3nc(C)no3)C2)cc1Cn1ccnc1	-22%	i	?	3%	/	/	/
Cc1cccc(C(=O)NCc2nnc3cc(-c4nc(C(C)C)no4)ccn23)c1	-4%	i	-19%	2%	/	/	/
O=C(NCC1CCCO1)c1ccc(-c2ccc(N3CCCCC3)nc2)cc1 (stereo not given)	-1%	?	-14%	-6%	/	/	/
Cc1ccc(NC(=O)Nc2cccn3nc(C)nc23)cc1	?	7.9µM*	?	-8%	?	17%	?
COc1cccc(-c2cc3c(=O)n(CCNC(=O)c4nn(C)c5ccccc45)ccn3n2)c1	?	?	?	-21%	/	/	/
COc1ccc(CC(=O)Nc2ccc3ncnc(N4CCCCC4)c3c2)c(Cl)c1	?	i	?	-18%	/	/	/
Cc1ccc(-n2ncc3c(N4CCCCC4)ncnc32)cc1	/	/	/	/	1.8µM*	1.1µM*	0.2µM*
O=C(Nc1cccc(-c2nc3ccccc3[nH]2)c1)c1ccccc1F	/	/	/	/	19%	11%	?
O=[S+]([O-])(NCC1CN(Cc2ccc3c(c2)CCO3)CC12CN(c1ccccc1)C2)c1ccccc1 (stereo not given)	?	i	?	-14%	/	/	/
O=C(c1ccc(F)cc1)N1CCN(CCn2nc3n(c2=O)CCCC3)CC1	-25%	/	-23%	/	/	/	/
OCC1CN(c2ncccn2)CC12CCN(Cc1ccc3cc[nH]c3c1)CC2 (stereo not given)	2%	i	-14%	6%	/	/	/
Cc1ccc(-n2ncc3c(N4CCCCCC4)ncnc32)cc1Cl	/	/	/	/	?	?	0.7µM*
COc1cccc(C(=O)N2CC(c3nnc(-c4ccc(C)cc4)o3)C3(CCOCC3)C2)c1C (stereo not given)	-14%	i	?	-2%	/	/	/
Cc1cnc(CCNC(=O)Nc2ccc3c(c2)OCCO3)n1Cc1ccc(F)cc1	-19%	14µM*	40µM*	-29%	19%	15%	?
CN(C)c1cccc(C(=O)Nc2ccc3c(N4CCOCC4)ncnc3c2)c1	-66%	13µM*	?	-14%	27%	?	?
O=C(COc1ccccc1Cl)Nc1ccc(-c2nc3ccccc3s2)cc1	/	/	/	/	12%	8%	-5%
COC(=O)c1cccc(-c2noc(-c3ccccc3F)n2)c1	/	/	/	/	22%	18%	?
Cc1cn2nc(C(=O)N3CCC(NC(=O)c4ccccc4)CC3)cc2c(=O)[nH]1	-3%	i	-1%	-2%	/	/	/
N#Cc1ccc(C(=O)Nc2ccc([C@H]3OCC(=O)N(C4CCOCC4)[C@@H]3CO)cc2)cc1	1%	i	-4%	0%	/	/	/
CCOC(=O)[C@@H]1[C@@H](OC)C(=O)N(Cc2ccccc2)C12CCN(C(=O)CC)CC2	?	/	3%	/	/	/	/
COc1cccc(Nc2nc(-c3ccccc3)no2)c1	45µM*	0.79µM*	?	8.9µM*	?	?	6.2µM*
CC(C)(C)OC(=O)NC(C)(CN)c1ccccn1 (stereo not given)	i	/	i	/	/	/	/
O=C(Cc1ccccc1)N1CCC[C@H]1c1nc(-c2ccccc2Cl)no1	-28%	i	?	1%	/	/	/
COc1ccc(C2(C(=O)NCCc3ncc(C)n3C3CC3)CC2)cc1	-28%	i	?	4%	/	/	/
SMILES	3T3 cytotox	FLuc inh-1	HEK293 tox	hNpr1 antagonist	FLuc SDR no ATP	FLuc SDR ATP	FLuc inh-2
CCn1cc(-c2ccc(C)cc2)cc1C(=O)O	-19%	?	?	2%	14%	10%	-13%
O=C1c2cnc(-c3ccc(Cl)cc3)nc2OCCN1CC1CC1	/	/	/	/	24%[49.3 µM]	?	4µM*
N#Cc1cccc(C(=O)N2CCC3(CC2)NC(=O)N(Cc2ccc(Cl)cc2)C3=O)c1	?	i	?	?	/	/	/
O=C1c2cnc(-c3ccccc3)nc2OCCN1CC1CC1	/	/	/	/	?	?	16µM*
Cc1oc2c(c1C(=O)NC1CCCC1)CN(Cc1ccc(F)cc1)CC2	-34%	i	?	-19%	/	/	/
O=C(Nc1ccccc1)O[C@@H]1CO[C@H]2[C@@H]1OC[C@@H]2NCc1ccccc1	?	i	?	0%[70.6 µM]	/	/	/
O=C(Nc1onc2c1CCCC2)c1ccccc1	/	/	/	/	18%	?	?
COc1cccc(-n2nnc(-c3nc(-c4ccccc4F)no3)c2C)c1	/	/	/	/	18%	?	5.6µM*
O=C(c1ccc(F)cc1)N1CCn2c(nnc2C2CC2)C1	-22%[138 µM]	i	-1%[172 µM]	2%[70.6 µM]	12%[49.3 µM]	9%[49.3 µM]	1%[49.3 µM]
CCSc1ccc(C(=O)Nc2ccc(-c3nc4ccc(C)cc4s3)cc2)cc1	/	/	/	/	14%	8%	-5%
Cc1ccc(NC(=O)Cn2c(-c3ccc(F)cc3)nc(C)cc2=O)c(C)c1	i	i	11%	5%	/	/	/
CCCN1C(=O)c2ccc(-c3nc4ccccc4s3)cc2C1=O	/	/	/	/	?	18%	2µM*
CCCCOc1ccc(C(=O)Nc2ccc(-c3nc4ccccc4s3)cc2C)cc1	/	/	/	/	18%	10%	0%
CNC(=O)[C@H]1C[C@]2(CCCCN(C)C2=O)N(C(=O)c2ccco2)[C@H]1c1ccco1	?	/	-3%	/	/	/	/
COc1cccc(C(=O)Nc2cccc(OCc3cc(=O)n4c5c(sc4n3)CCCC5)c2)c1	/	/	/	/	21%	11%	?
COc1ccc(CN2CCc3nc(C(=O)NCc4cccc(F)c4)oc3CC2)cc1	?	i	?	-29%[70.6 µM]	/	/	/
Cc1nc2cc(-c3cccc(F)c3)nn2c(C)c1CCC(=O)NC1CCCCC1	/	/	/	/	12%	?	?
COc1ccc(C(=O)N[C@@H]2c3ccccc3C3(CCNCC3)[C@H]2OC)cc1C	?	i	?	-4%	/	/	/
O=C(CN1C(=O)COc2ccc(C(=O)COc3cccc(F)c3)cc21)NCc1ccc2c(c1)OCO2	-5%	i	-16%	-18%	/	/	/
CC(C)Oc1ccc(C(=O)Nc2ccc(-c3nc4ccccc4s3)cc2)cc1	/	/	/	/	18%	10%	4%
